Records with an inconclusive call do not appear. Calls of active or inactive are those of the source. Unless noted, calls follow the shape of the dose curve; as a rule, active = well fitted inhibition curve with a large enough effect; inconclusive = small, poorly fitted or top-dose-only effect; inactive = no such curve, though single readings can be large or run the other way.
Columns and labels:
[1] = qHTS profiling of the MIPE4 collection as inhibitors of Plasmodium falciparum (DD2) proliferation (AID 743345; call rule not given here); conditions: P. falciparum Dd2 in erythrocytes, SYBR Green DNA, 72 h; at 28.5 µM (top of the series) unless noted
Summary of the method: (§1)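 Parasite DNA was quantified by SYBR Green I fluorescence (ex 485, em 535 nm) after overnight lysis in saponin/Triton buffer at room temperature. Cultures at 0.3% parasitemia and 2.5% hematocrit were first exposed to compound for 72 h at 37 C; signals were normalised to artemisinin (0.29 uM) and vehicle wells.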

[2] = qHTS profiling of the MIPE4 collection as inhibitors of Plasmodium falciparum (DD2) proliferation (Rep 2) (AID 743346; call rule not given here); conditions: P. falciparum Dd2 in erythrocytes, SYBR Green DNA, 72 h; at 28.5 µM (top of the series) unless noted
Summary of the method: as §1

[3] = qHTS profiling of the MIPE4 collection as inhibitors of Plasmodium falciparum (HB3) proliferation (AID 743347; call rule not given here;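 also: plate controls were DMSO vehicle wells for no effect and artemisinin wells for full effect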); conditions: P. falciparum HB3 in erythrocytes, SYBR Green DNA, 72 h; at 28.5 µM (top of the series) unless noted
Summary of the method: as §1

[4] = High-throughput drug toxicity screening in the BPDCN cell line Gen2.2 (AID 1224824; call rule not given here;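 also: cells exposed to compounds for 48 h before reading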); conditions: Gen2.2 BPDCN cells; at 45.8 µM (top of the series) unless noted
Summary of the method: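 Readout is ATP luminescence from Gen2.2 cells after two days of drug exposure in serum-containing medium at 37 °C. Values express percent activity, with vehicle defining full signal and 9.2 uM bortezomib defining zero.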

[5] = High-throughput drug toxicity screening in the BPDCN cell line Cal-1 (AID 1224825; call rule not given here;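 also: cells exposed to compounds for 48 h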); conditions: Cal-1 BPDCN cell viability, qHTS; at 45.8 µM (top of the series) unless noted
Summary of the method: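 Viability of the BPDCN line Cal-1 is measured as ATP-based luminescence (CellTiter-Glo) following 48 h incubation with compounds. Percent activity uses DMSO-treated wells as 100% and 9.2 uM bortezomib as 0%.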

[6] = qHTS assay for measurement of the activity of small molecule inhibitors on Zika virus induced Caspase-3 activity in human iPSC derived neural progenitor cells (hNPCs) (AID 1224857); also: nearly all actives have a fitted effect of over 65% in size; also: potency is read from the fitted curve at half-maximal effect
Summary of the method: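 Percent inhibition of virus-induced caspase-3/7 luminescence (Caspase-Glo), scaled between uninfected cells and Zika-infected cells. hNPCs received compound 1 hr before ZIKV at 2 FFU/cell, with 6 hours infection at 37 C.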

[7] = qHTS assay for measurement of the activity of small molecule inhibitors on Zika virus induced Caspase-3 activity in human astrocytoma cells (AID 1224859);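 also: plate controls were ZIKV-infected untreated cells for no effect and uninfected cells for full effect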
Summary of the method: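 Luminescent caspase-3/7 read-out (30 min reagent, room temperature) in human SNB-19 cells infected 6 h with ZIKV (2 FFU/cell) after 1 h compound pre-incubation; Data were normalised to uninfected and infected wells.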

[8] = qHTS Screen of the MIPE 4.0 Collection Against Ewings Sarcoma (RDES) (AID 1259252); also: nearly all actives have a fitted effect of over 35% in size; also: potency is read from the fitted curve at half-maximal effect
Summary of the method: (§2)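 Measured: ATP luminescence (CellTiter-Glo) 10 min after reagent addition, following 48 h drug treatment. Relative luciferase units converted to percent activity, with no-cell wells as full and DMSO wells as zero inhibition.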

[9] = qHTS Screen of the MIPE 4.0 Collection Against Ewings Sarcoma (TC71) (AID 1259253); also: nearly all actives have a fitted effect of over 40% in size; also: potency is read from the fitted curve at half-maximal effect
Summary of the method: as §2

[10] = qHTS Screen of the MIPE 4.0 Collection Against Ewings Sarcoma (EW8) (AID 1259255); also: nearly all actives have a fitted effect of over 35% in size; also: potency is read from the fitted curve at half-maximal effect;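 as to viability: 100% = DMSO-treated cells and 0% = medium-only wells without cells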
Summary of the method: as §2

Compound | parasite growth remaining, % of DMSO control (lower = more inhibition) [1] | parasite growth, % of control (lower = inhibition) [2] | growth, % of control [3] | cell viability, % of control (lower = more cytotoxic) [4] | viability (% of control) [5] | Potency [6] | Potency [7] | Potency [8] | Potency [9] | Potency [10]
O=c1oc2cc(O)ccc2s1 | 123% | 54.9% | 99.9% | 68.5% | 92.8% | 11800 nM (active) | inactive | 16600 nM (active) | 18700 nM (active) | 13200 nM (active)
CCN(CC)CCOc1ccc(Nc2ncc3cc(-c4c(Cl)cccc4Cl)c(=O)n(C)c3n2)cc1 | 8.57% | 10.6% | 4.26% | 4.53% | 2.59% | inactive | inactive | 1870 nM (active) | 3320 nM (active) | 235 nM (active)
Clc1ccc2c(N3CCN(CCCN4CCN(c5ccnc6cc(Cl)ccc56)CC4)CC3)ccnc2c1 | 9.96% [at 9.64 µM] | 21.1% [at 9.64 µM] | 14.1% [at 9.64 µM] | 88.7% [at 23.2 µM] | 112% [at 23.2 µM] | inactive | inactive | inactive | inactive | inactive
CCOC(=O)C1=C(O)C(=O)N(Cc2ccccc2)C1 | 104% | 91% | 93.7% | 81.5% | 112% | inactive | inactive | inactive | inactive | inactive
CCCCc1ccc2nc(NC(=O)OC)[nH]c2c1 | 85.9% | 56.6% | 27.6% | 47.1% | 13.4% | inactive | inactive | 10.5 nM (active) | 18.7 nM (active) | 9.3 nM (active)
CC(C)[N+]1(C)[C@@H]2CC[C@H]1CC(OC(=O)C(CO)c1ccccc1)C2 (stereo partly drawn) | 89.9% | 77.3% | 75% | 31.9% | 31.8% | inactive | inactive | inactive | inactive | inactive
CCOc1cc(CC(=O)N[C@@H](CC(C)C)c2ccccc2N2CCCCC2)ccc1C(=O)O | 123% | 91.4% | 75.6% | 23.9% | 27.5% | inactive | inactive | inactive | inactive | inactive
COc1cc2c(cc1OC)C1CC(=O)C(CC(C)C)CN1CC2 (stereo not drawn) | 7.77% | 77.8% | 67.9% | 141% | 100% | inactive | inactive | inactive | inactive | inactive
O=C(OC1C[C@H]2CC[C@@H](C1)[N+]21CCCC1)C(O)(c1ccccc1)c1ccccc1 (stereo partly drawn) | – | – | 17.4% | 120% | 99.2% | inactive | inactive | inactive | inactive | inactive

From PubChem BioAssay (NCATS)
